# Measurements from the supplement of paper PMC6555819.
# Columns and labels:
# Assay in all cases: PBM binding z-score (relative to random genomic background probes); higher = stronger binding; sequences stand for … in GC…GCGATTGACAGCGTAGAATGAAGG
# [1] = system: FXR:RXRa (NR concentration 270 nM, RXRa partner concentration 90 nM)
# Summary of the method: (§1)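 Random background probes are the reference for binding z-scores. These scores derive from regression-normalized fluorescence on custom Agilent 4×180K protein-binding microarrays incubated 1 h with ligand-free nuclear receptor dimers. Binding was detected with antibodies against each partner (one per run).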
# [2] = system: LXRa:RXRa (NR concentration 270 nM, RXRa partner concentration 90 nM)
# Summary of the method: as §1
# [3] = system: LXRa homodimer (NR concentration 270 nM)
# Summary of the method: as §1
# [4] = system: LXRb:RXRa (NR concentration 270 nM, RXRa partner concentration 90 nM)
# Summary of the method: as §1
# [5] = system: LXRb homodimer (NR concentration 270 nM)
# Summary of the method: as §1
# [6] = system: PPARa:RXRa (NR concentration 270 nM, RXRa partner concentration 90 nM)
# Summary of the method: as §1
# [7] = system: PPARg:RXRa (NR concentration 180 nM, RXRa partner concentration 90 nM)
# Summary of the method: as §1
# [8] = system: PPARg:RXRa 270nM:90nM, anti-RXR (NR concentration 270 nM, RXRa partner concentration 90 nM)
# Summary of the method: as §1
# [9] = system: PPARg:RXRa 30nM:10nM, anti-RXR (NR concentration 30 nM, RXRa partner concentration 10 nM)
# Summary of the method: as §1
# [10] = system: PPARg:RXRa 90nM:30nM, anti-RXR (NR concentration 90 nM, RXRa partner concentration 30 nM)
# Summary of the method: as §1
Sequence,PBM binding z-score [1],PBM binding z-score [2],PBM binding z-score [3],PBM binding z-score [4],PBM binding z-score [5],PBM binding z-score [6],PBM binding z-score [7],PBM binding z-score [8],PBM binding z-score [9],PBM binding z-score [10]
TCGAGTAGGTTAGGGGCATTCTGAATGGCGTCGA,0.16,0.0463,-0.301,0.694,-0.421,1.08,0.543,2.02,1.09,1.41
CCATACAGGTGAAAGGTAACTCAGTCTGGTACGC,0.917,0.86,0.0219,1.34,0.147,4.47,7.97,7.64,6.75,8.48
TAATATAGGTAATACAGGTGAAAGTCGGCATCTA,0.455,1.04,0.599,0.603,0.797,2.57,3.18,3,2,2.17
GGAACGAGGGCAAAGTTGATATCATCTGTCGACG,1.25,0.812,-0.316,0.894,-0.47,3.94,6.68,6.84,6.13,7.1
ATACGAAGGTGATCGTGAGGTCGTTGATACTAAC,1.79,1.18,0.283,0.729,-0.403,1.47,0.5,0.532,0.382,0.531
CCTAGTGGGCCATTCAGAGGTCATTGATCATATG,2.85,4.29,6.62,3.77,0.202,3.98,2.23,3.11,0.966,2.3
ACTAGCAGGCCAAGTTTGGGGCACTCAAACAAAG,-0.415,-0.546,-0.667,-0.397,-1.03,-0.148,-0.208,-0.509,-0.663,-0.441
GCAGACAGGTGAAACGTAGGTAACTCAGGGTGGC,-0.116,0.0027,-0.589,-0.409,-0.785,0.799,0.792,0.526,-0.444,-0.0243
AAGACAGGGTCACTAGGCCAGAGTAGGTACGAAT,5.99,3.14,-0.215,3.25,-0.368,5.62,7.53,6.21,2.71,5.21
CCGAGTTGGTCAGGAGGTCACACACCGGATATGA,3.49,3.18,1.86,2.93,-0.213,4.03,2.62,3.24,0.983,2.36
TCTTGTAGATCAAAGGCTAAGAAAGCCGAAGCCT,0.284,0.0908,-0.472,-0.0772,-0.625,1.68,3.24,4.87,4.4,5.12
GTTTACGGGTCAAAGGTTATAGCATGAATAGAAT,6.92,5.94,0.633,6,0.401,6.92,11.3,9.13,9.06,10.1
CCAGACAGGTGAGAAGGTAGCTCAGCCTCGATTA,-0.337,-0.342,-0.166,-0.33,-0.763,0.0761,0.0523,0.0588,-0.801,-0.121
CCTAGGTGGTCAGGAGGTCACACACCGGATATGA,3.9,3.3,1.72,3.05,0.062,3.95,3.45,3.53,1.29,3.03
TAGCCTAGGTCAGATCGGGCCCGTATACGCTATA,1.58,1.2,-0.271,0.916,-0.19,1.67,0.67,0.657,-0.472,0.0407
GGAACGTGGGCAAAGTTGATAGCATCTGTCGACG,-0.58,-0.566,-0.508,-0.667,-0.939,0.742,1.45,3.26,0.952,2.7
TCATATAGGTGAAGGTGAAAGTCGAACGATATGA,0.452,0.703,-0.543,0.713,-0.39,3.24,5.02,5.16,4.73,4.96
GCTGCTAGGTCAGGTTGGTCAGCTGACGGGTACG,1.19,0.902,-0.423,0.356,-0.106,1.26,0.207,1.04,-0.528,0.514
CCGACTGGGGCAGAAAGGTTACCATACCATCCGG,0.35,0.432,-0.092,0.947,-1.04,2.03,1.69,2.6,0.687,2.03
TCTTGCAGGCCAGAGGGTCACTCAAGAGGTACGG,1.13,1.04,-0.621,1.3,-0.52,2.81,1.99,3.39,2.63,3.38
CAAACTAGGTCAAAGATCAAAGTCGAGCCAACCA,4.71,3.87,0.503,3.15,0.553,6.47,11.6,9.58,9.42,10.6
GCTAGTTGGACAGTAAAAGGTCACACACCGGTCG,2.82,4.25,4.25,4.22,0.188,4.4,2.61,3.78,1.89,3.36
TCTTGTAGATCTAAGGTTAAGAAAGCCGAAGCCT,0.97,0.808,0.287,1.16,-0.127,1.98,1.85,3.71,3.41,4.08
CTCGAAAGGTCGTGCTCAGGTGAGTTTACCAAAC,5.01,4.08,0.0619,3.31,0.366,4.6,1.98,3.86,1.67,2.65
AATACAGGCTCACTAGGCCAGAGTAGGTACGAAT,-0.561,-0.71,-0.282,-0.839,-0.695,-0.441,0.692,0.176,0.027,-0.114
